# From PubChem BioAssay (NCI)
# About 83,000 compounds went through this panel and 20% of them were active in at least one assay; those are over-represented in the sample as a whole.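 Treatment: one concentration, 48 hours, 96-well format. Scoring: percent growth, with anything below 10 considered active.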 Unmarked numbers belong to inactive results. Calls of active or inactive are those of the source.
# What was measured:
# Test in all cases: NCI-60 one-dose screen, 48 h (100 = growth as untreated, 0 = no growth, -100 = all killed)
# Settings in all cases: 10 µM unless noted
# [1] = system: SR leukemia
# [2] = system: RPMI-8226 leukemia
# [3] = system: OVCAR-8 ovarian
# [4] = system: OVCAR-5 ovarian
# [5] = system: OVCAR-4 ovarian
# [6] = system: SK-OV-3 ovarian
# [7] = system: IGROV1 ovarian
# [8] = system: OVCAR-3 ovarian
# [9] = system: HS 578T breast
# [10] = system: NCI/ADR-RES ovarian
Structure (SMILES),growth [1],growth [2],growth [3],growth [4],growth [5],growth [6],growth [7],growth [8],growth [9],growth [10]
O=C(/C=C1\C(=O)N(Cc2ccc([N+](=O)[O-])cc2)c2ccccc21)c1ccc(OCCN2CCCCC2)cc1,-27.9% (active),-36% (active),0.287% (active),-40.6% (active),-58.8% (active),85%,-49.3% (active),-93.8% (active),6.94% (active),6.18% (active)
COc1ccc2c(c1)cn1c3ccc(O)cc3[nH]c(=O)c21,3.4% (active),-20.2% (active),15%,18.7%,28.6%,11.3%,13.2%,-21.9% (active),-22.9% (active),1.78% (active)
C#CCCCCCCC[C@@H]1OC(=O)[C@H]([C@@H](C)CC)NC(=O)[C@H]([C@@H](C)CC)NC(=O)CC(=O)[C@@H]1C,82.2%,89.4%,101%,90.6%,97.6%,103%,89.5%,101%,90.1%,94.9%
O=C(O)CC1Cc2ccccc2C1C(=O)O (stereo not given),-8.39% (active),110%,101%,108%,113%,102%,110%,102%,104%,99.5%
CC(=O)Nc1nc(C)c(C(=O)N/N=C/N2CCOCC2)s1,169%,116%,115%,106%,119%,110%,70.3%,104%,97.6%,120%
CCCCCCCCCCCCCCCCNC(=S)N/N=C/c1ccc(OC)cc1,106%,93.2%,92.1%,105%,113%,114%,106%,110%,107%,101%
COc1ccc(Cn2cc3c(c2)-c2oncc2CC3)cc1OC,16.8%,35.1%,24.5%,40.3%,43.4%,-12.4% (active),17.6%,-27.4% (active),2.04% (active),1.63% (active)
N=C(c1ccccc1)N(Cc1ccccc1)Cc1ccccc1,64.8%,94.4%,97.9%,86.3%,84.9%,98.1%,67%,110%,113%,99.8%
O=c1c2c(c3ccccc3n1-c1ccccc1)NC(=S)NC2c1ccccc1 (stereo not given),108%,50.1%,106%,102%,79.5%,95.1%,102%,105%,105%,109%
Cc1nc2ccccc2c(=O)n1-c1cccc(OCc2cn(-c3cccc(O)c3)nn2)c1,86.3%,71.5%,88.6%,111%,89.6%,103%,99.2%,91.5%,87.4%,98%
CCCCCCCCc1ccc(OCCOCC[N+](C)(C)CC)cc1 (tested in a mixture with another compound),37.7%,8.79% (active),48.4%,76%,20.7%,78.5%,33.8%,20.6%,37.7%,107%
C=CCNC(=S)NNc1ccc([N+](=O)[O-])cn1,98.3%,101%,111%,95.6%,-92.2% (active),104%,102%,98.7%,105%,95.9%
COC(=O)c1ccc(C(=Nc2ccc(N(C)C(=O)CN3CCN(C)CC3)cc2)c2c(O)[nH]c3ccc(C(=O)OC)cc23)cc1,2.08% (active),15.1%,30.7%,69.7%,38.3%,0.753% (active),5.1% (active),28.3%,8.61% (active),107%
